From PubChem BioAssay
Hits are enriched below; roughly 7.7% of the tested compounds scored in any of these assays.
FBPA Giardia inh: inhibitors of Giardia lamblia fructose-1,6-bisphosphate aldolase. A8B2U2. purified Giardia FBPA. Potency, µM (highest dose often 59.6 µM), usual class: inhibitors. actives 0.71% (n = 290,000). AID 2451; note: nearly all actives have a fitted effect of over 55% in size
Target sequence (A8B2U2 whole entry, looked up): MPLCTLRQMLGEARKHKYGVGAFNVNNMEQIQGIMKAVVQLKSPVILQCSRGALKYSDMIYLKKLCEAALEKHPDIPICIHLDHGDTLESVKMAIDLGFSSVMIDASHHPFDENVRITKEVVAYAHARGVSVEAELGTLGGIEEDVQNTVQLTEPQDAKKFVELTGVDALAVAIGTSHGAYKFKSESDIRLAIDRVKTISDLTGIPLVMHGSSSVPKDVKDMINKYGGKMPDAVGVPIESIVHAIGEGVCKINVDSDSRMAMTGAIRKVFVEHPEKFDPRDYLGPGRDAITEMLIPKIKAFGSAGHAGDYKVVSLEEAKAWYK
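Giardia FBPA (40 nM reagent) was preincubated 10 min at RT with compound (up to 57.5 uM final), then substrate plus GAPDH/TPI/NAD/arsenate coupling system with diaphorase/resazurin was added; resorufin fluorescence (525/598 nm) was read after 20 min.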
Sm TGR inh: blocks Schistosoma mansoni thioredoxin glutathione reductase. Potency, µM (doses to about 114 µM), hits mostly inhibitors. Q962Y6. purified TGR, DTNB reduction, TNB absorbance 405 nm. AID 485364. actives 3% (n = 360,000); note: nearly all actives have a fitted effect of over 60% in size
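Kinetic colorimetric format: TGR-catalysed, NADPH-driven DTNB reduction monitored via TNB absorbance. Enzyme dispensed at 20 nM; compound exposure 15 min at room temperature before reaction start.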
FMDV inh: foot and mouth disease virus antiviral activity; FMDV antiviral cell-based qHTS; Potency, µM (highest dose often 57.9 µM), hits mostly inhibitors; actives 1.2% (n = 410,000); AID 1159524; calls by dose curve; tested in HEK293T cells; note: read-out not given here; nearly all actives have a fitted effect of over 45% in size
HCMV inh: inhibitors of human cytomegalovirus | HFF cells, HCMV-luciferase reporter, 72 h; hits give low values | activity change, negative = inhibition, % at 57.5 µM | actives 4.5% (n = 410,000) | AID 1259415; in the data active = activity change below about -60%; inconclusive = no clear call, values can overlap the other calls; inactive = above about -39%
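Cell-based, HFFs, 1000 cells/well, 16 h 37C; cpds in DMSO + HCMV-luc, MOI 1 PFU/cell; 72 h 37C; OneGlo luminescence after 5 min RT; norm. to buffer vs Salinomycin 10uM.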
RE007 growth inh: less growth of the S. pombe RE007 Vpr strain. Potency, µM (top dose mostly 92.2 µM), actives largely listed as inhibitors. AID 651644. actives 0.21% (n = 360,000). S. pombe RE007 Vpr strain, BacTiter-Glo ATP luminescence, 24 h; active = well fitted falling curve with a large enough effect; inconclusive = small, poorly fitted or top-dose-only effect; inactive = no such curve, though single readings can be large or run the other way; note: nearly all actives have a fitted effect of over 50% in size
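Fission yeast RE007 carrying one integrated HIV-1 vpr copy, seeded at OD 0.01 in PMG+AL medium with 23 nL pinned compound. Grown 24 h at 30 degrees; viability read by BacTiter-Glo luminescence after 5 min.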
Tb PYK inh: inhibitors of Trypanosoma brucei pyruvate kinase | actives 0.12% (n = 410,000) | Potency, µM (top dose mostly 76.8 µM), most hits filed as inhibitors | TbPYK enzyme, Kinase-Glo Plus ATP luminescence, 45 min; note: nearly all actives have a fitted effect of over 50% in size
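In this concentration-response screen, enzyme-free wells defined baseline while DMSO plates tracked drift. Each reaction combined TbPYK, substrate, compound and 130 uM ADP for 45 min at room temperature. Kinase-Glo Plus luminescence gave the signal.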
Hits are given with their value; ! = not confirmed by another sample; [ ] = remark or other dose. Unless noted, calls come from the whole dose curve; as a rule, active = well fitted curve in the direction sought with a large enough effect; inconclusive = small, poorly fitted or top-dose-only effect, or another doubt; inactive = no such curve, though single readings can be large; an effect the other way counts as inactive or inconclusive.

Results for CCOC(=O)c1cc(NC(=O)c2cnccn2)cc(C(=O)OCC)c1 ?
FBPA Giardia inh: inactive; Sm TGR inh: inactive; FMDV inh: inactive; HCMV inh: -92.5; RE007 growth inh: inactive; Tb PYK inh: inactive

What do the screens show for `O=C(NCc1ccccc1)c1ccc(CSc2nc3cccnc3n2Cc2cccc(F)c2)cc1`?
Sm TGR inh: inactive; FMDV inh: inactive; HCMV inh: -67.4; Tb PYK inh: inactive

Results for Cc1ccc(/C=C/C(=O)NCc2ccccn2)o1 ?
FBPA Giardia inh: inactive; Sm TGR inh: 18µM; FMDV inh: inactive; HCMV inh: inactive; RE007 growth inh: inactive; Tb PYK inh: inconclusive

What do the screens show for `COC(=O)[C@H]1[C@H](CO)[C@H]2Cn3c(ccc(Br)c3=O)[C@H]2N1C(=O)c1ccccn1`?
HCMV inh: inactive

How did CCC(C)Sc1cc(-c2nc3ccc(C)cn3c2NCc2ccccc2)ccc1OC (centres undefined) do in these assays?
FMDV inh: 16µM; HCMV inh: -77; RE007 growth inh: inactive; Tb PYK inh: inactive

How did COc1ccc(CCNC(=O)c2ccc(-c3ccc([N+](=O)[O-])cc3Cl)o2)cc1OC do in these assays?
FBPA Giardia inh: inactive; Sm TGR inh: inactive; FMDV inh: 12.6µM; HCMV inh: inactive; RE007 growth inh: inactive; Tb PYK inh: inactive

How did Cc1sc2ncnc(N3CCC(C(=O)Nc4nc(-c5ccc(F)cc5)cs4)CC3)c2c1C do in these assays?
Sm TGR inh: inactive; FMDV inh: inactive; HCMV inh: -65; RE007 growth inh: inactive; Tb PYK inh: inactive

What do the screens show for `Cc1cc(C)c2c(CN3CCCCC3)cc(=O)oc2c1`?
FBPA Giardia inh: inactive; Sm TGR inh: inactive; FMDV inh: inactive; HCMV inh: inactive; RE007 growth inh: inactive; Tb PYK inh: inactive

What do the screens show for `Cc1cccc(Nc2sc(C(=O)c3ccc(Cl)cc3)c(N)c2C(N)=O)c1`?
Sm TGR inh: inactive; FMDV inh: inactive; HCMV inh: inactive; Tb PYK inh: inactive

Results for CCCOc1ncnc2c1[nH]c1ccccc12 ?
FBPA Giardia inh: inactive; Sm TGR inh: inactive; FMDV inh: inconclusive; HCMV inh: -85; RE007 growth inh: inconclusive; Tb PYK inh: inactive

Results for CCc1nnc(SCC(=O)Nc2ccc3c(c2)OCO3)o1 ?
FBPA Giardia inh: inactive; Sm TGR inh: inactive; FMDV inh: inactive; HCMV inh: inconclusive; RE007 growth inh: inactive; Tb PYK inh: inactive

What do the screens show for `C/C(=N\NC(=O)Cn1c(C)nc2ccccc21)c1cccs1`?
FBPA Giardia inh: inactive; Sm TGR inh: inactive; FMDV inh: inconclusive; HCMV inh: -63.8; RE007 growth inh: inactive; Tb PYK inh: inactive

What do the screens show for `CNc1ccc(Br)cc(C(=O)/C=C/c2cccc(Cl)c2Cl)c1=O`?
FBPA Giardia inh: inconclusive; Sm TGR inh: 2.5µM; FMDV inh: 20µM; HCMV inh: inactive; RE007 growth inh: inactive; Tb PYK inh: inactive

What do the screens show for `CCN(C(=O)COC(=O)/C=C/c1cnc2ccccc2n1)c1ccccc1`?
FBPA Giardia inh: inactive; Sm TGR inh: inactive; FMDV inh: inactive; HCMV inh: -89.5; RE007 growth inh: inactive; Tb PYK inh: inactive

How did Cc1ccc(NC(=O)COc2ccccc2)c(NC(=O)c2ccccc2C)c1 do in these assays?
FMDV inh: inactive; HCMV inh: -64; RE007 growth inh: inactive; Tb PYK inh: inactive

Results for O=C(O)c1ccccc1Nc1ccc([N+](=O)[O-])c2nonc12 ?
FBPA Giardia inh: inactive; Sm TGR inh: 35µM; FMDV inh: inactive; RE007 growth inh: inactive; Tb PYK inh: inactive

Results for O=C(NNC(=O)c1ccccc1OCc1ccccc1)c1ccccc1F ?
FBPA Giardia inh: inactive; Sm TGR inh: inactive; FMDV inh: inactive; HCMV inh: inactive; RE007 growth inh: inactive; Tb PYK inh: inactive

What do the screens show for `CCOC(=O)COc1ccc2c(C)c(CCN(CC)CC)c(=O)oc2c1Cl`?
FBPA Giardia inh: inactive; Tb PYK inh: inactive

How did COc1cccc(/C=C2\SC(=O)N(CC(=O)NC3CCS(=O)(=O)C3)C2=O)c1 (centres undefined) do in these assays?
Sm TGR inh: inactive; FMDV inh: inactive; HCMV inh: inactive; RE007 growth inh: inactive; Tb PYK inh: inactive

Results for CC(=O)c1ccc(F)c(-c2cc(C)cc3c2OC(CNC(=O)c2csc(C)n2)C3)c1 (centres undefined) ?
FMDV inh: inactive

Results for COc1cccc(N2CCN(c3ncccn3)CC2)c1 ?
FBPA Giardia inh: inactive; Sm TGR inh: inactive; HCMV inh: inactive; RE007 growth inh: inactive; Tb PYK inh: inactive

Results for C=C1C(=O)OC2CC1C(O)CC(C)=CCCC(C)=CC(O)CC2C (centres undefined) ?
FMDV inh: 7.94µM; HCMV inh: inactive; RE007 growth inh: inactive; Tb PYK inh: inactive

Results for CCCN(C(=O)c1cc2ccc3cccnc3c2[nH]1)c1ccc(F)cc1 ?
Sm TGR inh: inactive; FMDV inh: inactive; HCMV inh: inactive; Tb PYK inh: inactive

What do the screens show for `COCc1c(C(=O)N2CCCCCC2)cnn1-c1nccc(-c2cccs2)n1`?
FMDV inh: inactive

What do the screens show for `CCC(=O)Nc1cc2nn(-c3ccc(C)cc3)nc2cc1C`?
FBPA Giardia inh: inactive; Sm TGR inh: inactive; FMDV inh: 6.31µM; HCMV inh: -66.1!; RE007 growth inh: inactive; Tb PYK inh: inactive

How did COC(=O)c1ccc(C(NC(=O)OCc2ccccc2)/C(=C/[C@@H](C)C(=O)NCc2ccc(OC)c(O)c2)c2cccnc2)cc1 (some centres undefined) do in these assays?
FBPA Giardia inh: inactive

How did CCOC(=O)c1[nH]c(C=O)c(C(=O)OCC)c1C do in these assays?
FBPA Giardia inh: inactive; Sm TGR inh: inactive; FMDV inh: inactive; HCMV inh: -96; RE007 growth inh: inactive; Tb PYK inh: inactive

What do the screens show for `Cc1ccc(F)cc1C(=O)N1CCC1(C)C(=O)O` (centres undefined)?
FMDV inh: inactive; HCMV inh: inactive; RE007 growth inh: inactive; Tb PYK inh: inactive

What do the screens show for `C#CCNC(=O)C1=C[C@H](c2csc3ccccc23)C[C@H](OCc2ccc(CO)cc2)O1`?
FBPA Giardia inh: inactive; Sm TGR inh: inactive; FMDV inh: inconclusive; HCMV inh: inactive; RE007 growth inh: inactive; Tb PYK inh: inactive

How did CC1(OC(=O)c2cccs2)C(=O)C=C2C=C3CCCN3C=C2C1=O (centres undefined) do in these assays?
FBPA Giardia inh: inconclusive; Sm TGR inh: 35µM; FMDV inh: inactive; RE007 growth inh: inactive; Tb PYK inh: inactive

How did CC(=O)OCC1OC(C#CCCc2ccccc2)C=CC1OC(C)=O (centres undefined) do in these assays?
FBPA Giardia inh: inactive[12.9 µM]
